PTAP TSG101 blk: qHTS Assay for Iinhibitors of HIV-1 Budding by Blocking the Interaction of PTAP/TSG101 | Tumor susceptibility gene 101 protein (Homo sapiens), Q99816 | Fluorescence polarization, FITC-PTAP peptide / Tsg101 binding | Potency, µM (doses to about 115 µM), most hits filed as inhibitors | 340,000 tested, under 10 active | AID 493005, 2010; active means well fitted inhibition curve with a large enough effect in the main read-out, with a control signal flat, not every such curve was filed as active; inconclusive means small, poorly fitted or top-dose-only effect, or effect the other way, or a change in a side signal; inactive means no such curve, though single readings can be large or run the other way
Target sequence (Q99816 whole entry, looked up): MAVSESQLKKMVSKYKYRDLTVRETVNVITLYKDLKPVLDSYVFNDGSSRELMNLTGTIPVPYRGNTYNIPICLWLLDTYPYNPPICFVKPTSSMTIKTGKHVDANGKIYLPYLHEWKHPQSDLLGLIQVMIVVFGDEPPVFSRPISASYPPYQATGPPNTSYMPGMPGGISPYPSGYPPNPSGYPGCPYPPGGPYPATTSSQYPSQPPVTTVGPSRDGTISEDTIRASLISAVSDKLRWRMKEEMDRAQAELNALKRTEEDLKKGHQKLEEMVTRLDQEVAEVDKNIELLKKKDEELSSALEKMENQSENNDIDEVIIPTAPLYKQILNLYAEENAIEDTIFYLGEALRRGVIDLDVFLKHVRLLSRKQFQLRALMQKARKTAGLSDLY
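Fluorescence polarization binding of Tsg101 binding domain (10 uM final) to FITC-labeled PTAP peptide (50 nM final) in HEPES pH 7.5 buffer with NaCl, Tween 20, EDTA, TCEP. Compounds added before peptide; binding 20 min at RT.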
KB-V1 MDR tox: qHTS assay for MDR1-selective chemotherapeutics: Primary screen using the drug-selected MDR subline cells KB-V1. 400,000 tested, 3.4% active. KB-V1 MDR cells viability, CellTiter-Glo, 72 h. AID 1347076, 2019. Potency, µM (doses to about 46.1 µM), actives largely listed as cytotoxic; further: nearly all actives have a fitted effect of over 60% in size
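Cytotoxicity via CellTiter-Glo luminescence after 72 h compound exposure at 37 degrees C. Cells: drug-selected KB-V1 line, DMEM phenol-red free plus 10% FBS. Compounds tested at multiple concentrations; normalized data fitted to concentration-effect curves.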
PINK1 modulator: A Quantitative High throughput Screen to Identify Chemical Modulators of PINK1 Expression; PINK1 immunofluorescence, high-content cytometry, 24 h; Potency, µM (doses to about 76.6 µM), actives largely listed as activators; 410,000 tested, 0.2% active; AID 624263, 2012; active means well fitted activation curve with a large enough effect; inconclusive means small, poorly fitted or top-dose-only effect; cell line not stated here; further: nearly all actives have a fitted effect of over 65% in size
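Stable cell line treated 24 h with compounds at 5 concentrations (CCCP controls), then fixed and immunostained for PINK1 plus nuclear and cell stains; PINK1 immunofluorescence quantified by laser-scanning microplate cytometry.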
MCF10A rerep: A quantitative high throughput screen for small molecules that induce DNA re-replication in MCF 10a normal breast cells; MCF 10A DNA re-replication, Hoechst nuclear intensity, 48 h; Potency, µM (top dose mostly 46.1 µM), hits mostly activators; 350,000 tested, 2.9% active; further: nearly all actives have a fitted effect of over 50% in size
KB-3-1 tox: qHTS assay for MDR1-selective chemotherapeutics: Primary screen using the parental adenocarcinoma cell KB-3-1 | KB-3-1 viability, CellTiter-Glo ATP luminescence, 72 h | Potency, µM (series often up to 46.1 µM), most hits filed as cytotoxic | 400,000 tested, 1.4% active; further: nearly all actives have a fitted effect of over 60% in size
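Parental KB-3-1 viability, qHTS format: 72 h compound exposure, 37 °C; CellTiter-Glo; media-only wells and DMSO plates as controls; concentration-effect fits on corrected data.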
SW480 rereplic: A quantitative high throughput screen for small molecules that induce DNA re-replication in SW480 colon adenocarcinoma cells; SW480 DNA re-replication, Hoechst DNA content imaging, 48 h; AID 624297, 2012; 340,000 tested, 1.8% active; Potency, µM (highest dose often 46.1 µM), actives largely listed as activators; further: nearly all actives have a fitted effect of over 55% in size
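DNA re-replication was detected as more nuclei of elevated Hoechst intensity after 48 hr exposure to compound (23 nL pinned per well of 250 cells).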
Large screens that a line does not name were inactive. Sampled rows, rich in hits. Any-hit rate of the full collection: about 6.8%. Unless noted, the call rests on the fitted dose curve; in most records, active means well fitted curve in the direction sought with a large enough effect; inconclusive means small, poorly fitted or top-dose-only effect, or another doubt; inactive means no such curve, though single readings can be large; an effect the other way counts as inactive or inconclusive.

CCOc1ccc2[nH]c(C(=O)N/N=C/c3ccccc3OC)cc2c1	KB-V1 MDR tox inconclusive, MCF10A rerep 5.17µM, KB-3-1 tox inconclusive, SW480 rereplic 14.6µM
O=C(CCS(=O)(=O)c1cc(Br)cc2c1N(C(=O)C1CC1)CC2)Nc1ccc(F)cc1	none (no result: PTAP TSG101 blk, MCF10A rerep, SW480 rereplic)
COC(=O)C1=C(C)NC(=S)NC1c1ccc(-c2cccc(Cl)c2)o1 (stereo not given)	MCF10A rerep inconclusive, SW480 rereplic 18µM
O=C(NCCN1CCOCC1)c1cc(-c2cccs2)on1	KB-V1 MDR tox 16.4µM (no result: PTAP TSG101 blk)
Clc1cccc(N2CCN(c3ncnc4c3nc3n4CCCCC3)CC2)c1	KB-V1 MDR tox 15µM, KB-3-1 tox 13µM (no result: PTAP TSG101 blk, MCF10A rerep, SW480 rereplic)
c1ccc(Cn2nnc3c(N4CCOCC4)ncnc32)cc1	none
CCOC(=O)Cn1c(=O)c2c(nc(N3CCOCC3)n2Cc2ccccc2)n(C)c1=O	none (no result: PTAP TSG101 blk, KB-V1 MDR tox, MCF10A rerep, KB-3-1 tox, SW480 rereplic)
CCCCNc1c(-c2ccc(SC(C)CC)c(OC)c2)nc2ccc(C)cn12 (stereo not given)	KB-V1 MDR tox inconclusive, MCF10A rerep 16.4µM, KB-3-1 tox inconclusive, SW480 rereplic inconclusive
Cc1ccc(C)c(NC(=O)c2ccccc2NS(=O)(=O)c2cc([N+](=O)[O-])ccc2C)c1	PINK1 modulator 8.9µM, KB-3-1 tox 21µM
N=c1c2c(-c3ccccc3)c(-c3ccccc3)n(Cc3ccco3)c2ncn1Cc1ccccc1	none
CC1=C(CO)C(=O)OC([C@@H](C)C2CC[C@H]3C4C[C@H]5O[C@]56[C@@H](O)C=CC(=O)[C@]6(C)C4CC[C@]23C)C1 (stereo not given in full)	KB-V1 MDR tox 13µM, MCF10A rerep 2.3µM, KB-3-1 tox inconclusive, SW480 rereplic inconclusive
CC(C)c1ccc(S(=O)(=O)Nc2ccc(SC(F)F)cc2)cc1	KB-V1 MDR tox inconclusive, MCF10A rerep inconclusive
O=S(=O)(NCc1csc(-c2ccccc2)n1)c1ccccc1	none (no result: PTAP TSG101 blk, KB-V1 MDR tox, MCF10A rerep, KB-3-1 tox, SW480 rereplic)
COc1ccccc1NC(=O)Nc1nc2ccc(S(N)(=O)=O)cc2s1	MCF10A rerep inconclusive
COc1ccc(-c2nc(-c3cccnc3)no2)cc1OC	none
Cc1cc(COc2ccccc2OCc2cc(C)no2)on1	KB-V1 MDR tox 12µM, PINK1 modulator inconclusive
O=C(C[n+]1c(Cl)ccc2ccccc21)c1ccc2ccccc2c1	KB-3-1 tox inconclusive (no result: PTAP TSG101 blk, MCF10A rerep, SW480 rereplic)
Cc1ccc(C(C(=O)NC2CCCC2)N(C(=O)Cc2cccs2)c2ccc3c(c2)OCCO3)cc1 (stereo not given)	KB-V1 MDR tox 20.6µM, SW480 rereplic inconclusive (no result: PINK1 modulator)
Cc1nn(C)cc1C(C(=O)NC1CCCCC1)N(C(=O)Cc1cccs1)c1ccc(F)cc1 (stereo not given)	none
CCN(Cc1ccccc1)C(c1ccc(C(F)(F)F)cc1)c1nnnn1C(C)(C)C (stereo not given)	KB-V1 MDR tox 20.6µM, MCF10A rerep inconclusive, KB-3-1 tox 16.4µM
COc1cc2c(cc1OC)C(=O)N1[C@H]3c4cc(C)ccc4OC[C@@H]3[C@H](c3ccccc3)[C@]1(C)C(=O)N2	KB-V1 MDR tox inconclusive, MCF10A rerep 15µM, KB-3-1 tox inconclusive, SW480 rereplic 13µM (no result: PTAP TSG101 blk)
CCNc1ncc2nc(-c3ccc(F)cc3)c(=O)n(CCc3ccccc3)c2n1	none (no result: PTAP TSG101 blk, KB-V1 MDR tox, MCF10A rerep, KB-3-1 tox, SW480 rereplic)
COc1ccccc1-c1nc2cc3ccccc3cc2nc1-c1ccccc1OC	MCF10A rerep inconclusive, SW480 rereplic 9.2µM
N#Cc1nc(Nc2cc(F)cc(F)c2)c2ncn(CCCN3CCCC3)c2n1	none (no result: PTAP TSG101 blk, PINK1 modulator, MCF10A rerep, SW480 rereplic)
O=C(Nc1ccccc1)C1Cc2c(-c3ccc(Cl)cc3)ccnc2O1 (stereo not given)	KB-V1 MDR tox inconclusive (no result: PTAP TSG101 blk, MCF10A rerep, SW480 rereplic)
COc1ccc2cc(CN(CC3COCCO3)S(=O)(=O)c3ccccc3)c(=O)[nH]c2c1 (stereo not given)	none
CCOC(=O)c1c(C)c(C(=O)O)n(C)c1C	none
Cc1cc(C(=O)Nc2ccccc2-c2nc(CNC(=O)c3cc4ccccc4cn3)c(C)o2)c(C)o1	none (no result: PTAP TSG101 blk, KB-V1 MDR tox, MCF10A rerep, KB-3-1 tox, SW480 rereplic)
COc1ccc2cc(CN(Cc3cccnc3)S(=O)(=O)c3ccccc3)c(=O)[nH]c2c1	KB-V1 MDR tox 16µM, KB-3-1 tox inconclusive
Cc1ccc2c(c1)nnn2C1CCN(S(=O)(=O)c2ccc(C(=O)N(C)C)cc2)CC1	KB-V1 MDR tox 9.2µM, KB-3-1 tox inconclusive
CCCCN(C)CC(O)Cn1cc(/C=C/C(=O)c2ccc(OCC)cc2)c2ccccc21 (stereo not given)	KB-V1 MDR tox inconclusive (no result: PTAP TSG101 blk, MCF10A rerep, SW480 rereplic)
CCOc1ccccc1NC(=O)Nc1nnc(N2CCCCCC2)s1	none (no result: PTAP TSG101 blk, MCF10A rerep, SW480 rereplic)
COc1ccc(C(=O)CCN2CCN(c3ccccc3OC)CC2)cc1	MCF10A rerep 2.6µM, SW480 rereplic inconclusive
Cc1ccc2cc(CN(c3ccccc3C)S(=O)(=O)c3ccccc3)c(=O)[nH]c2c1	KB-V1 MDR tox inconclusive, MCF10A rerep inconclusive, KB-3-1 tox inconclusive, SW480 rereplic 21µM
COc1ccc(-c2cc(C(=O)Nc3c(C)nn(Cc4ccccc4)c3C)no2)cc1	MCF10A rerep inconclusive
COc1ccc(C2=NN(C(N)=S)C(c3ccccc3)C2)cc1 (stereo not given)	KB-V1 MDR tox inconclusive, SW480 rereplic inconclusive
Cc1nc(Nc2ccccc2)sc1C(=O)c1ccc(F)cc1	none
CC1CCCC(NC(=O)c2ccncc2)C1C (stereo not given)	MCF10A rerep inconclusive
COc1ccc(CN2CCN(C(=O)c3ccco3)CC2)cc1OCc1ccccc1	KB-3-1 tox inconclusive
CCOc1ccc(CN2C(=O)c3ccccc3C2C(=O)NC(C)CC)cc1OC (stereo not given)	none
